Assay results published in PubChem BioAssay AID2283170 (EPA ToxCast).
Results filed as inconclusive are left out. Active and inactive are the calls of the source. How the source made its calls: active means hit-call score of the fitted dose curve at least 0.9, where 1 is the maximum; inconclusive means response in the unintended direction; inactive means score below 0.9.

Each compound was assayed against human Lymphocyte-cell Factor Kinase (Lck), LCK (gene 3932) (UniProt P06239) (assay: NVS_ENZ_hLck: NovaScreen (NVS) Enzymatic Assay for human Lymphocyte-cell Factor Kinase (Lck)).
Chain of human Lymphocyte-cell Factor Kinase (Lck), LCK (gene 3932) (P06239 whole entry, looked up): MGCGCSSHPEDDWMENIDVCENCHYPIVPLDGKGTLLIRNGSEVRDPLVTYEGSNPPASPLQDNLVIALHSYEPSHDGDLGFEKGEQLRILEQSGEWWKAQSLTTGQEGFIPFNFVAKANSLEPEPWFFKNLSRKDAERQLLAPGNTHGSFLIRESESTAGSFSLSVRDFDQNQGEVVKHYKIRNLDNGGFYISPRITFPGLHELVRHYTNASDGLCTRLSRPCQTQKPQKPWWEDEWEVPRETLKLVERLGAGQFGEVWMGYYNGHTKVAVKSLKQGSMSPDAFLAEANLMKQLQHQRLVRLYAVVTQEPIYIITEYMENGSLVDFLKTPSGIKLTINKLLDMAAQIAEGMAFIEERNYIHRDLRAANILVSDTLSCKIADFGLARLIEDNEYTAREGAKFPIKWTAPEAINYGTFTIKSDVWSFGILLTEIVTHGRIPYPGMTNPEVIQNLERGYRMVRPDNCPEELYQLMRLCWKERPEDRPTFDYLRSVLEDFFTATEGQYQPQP
Experimental: NVS_ENZ_hLck is a biochemical, single-readout assay that uses extracted gene-proteins in a cell-free assay. Measurements were taken 1 hour after chemical dosing in a 384-well plate.NVS_ENZ_hLck is one of one assay component(s) measured or calculated from the NVS_ENZ_hLck assay. It is designed to make measurements of enzyme activity, a form of enzyme reporter, as detected with fluorescence intensity signals by Fluorescence and electrophoretic mobility shift technology.Data from the assay component NVS_ENZ_hLck was analyzed into 1 assay endpoint. This assay endpoint, NVS_ENZ_hLck, was analyzed in the positive analysis fitting direction relative to DMSO as the negative control and baseline of activity. Using a type of enzyme reporter, loss-of-signal activity can be used to understand changes in the enzymatic activity as they relate to the gene LCK. Furthermore, this assay endpoint can be referred to as a primary readout, because this assay has produced […] where this one serves a enzymatic activity function. To generalize the intended target to other relatable targets, this assay endpoint is annotated to the kinase intended target family, where the subfamily is non-receptor tyrosine kinase.
Binding assays used specific radioligands (tritiated, iodinated) with non-radioactive competitive displacement ligands in agonist or antagonist protocols (as indicated) and various reference compounds and inhibitors to titrate specific binding to receptors and transporters. Most enzyme assays (CYPs, kinases, phosphatases, proteases, HDACs) used recombinant protein and specific substrates (fluorescence mostly, some colorimetric and radioactive) and inhibitors, followed by a biochemical separation of substrate and product. All assays for the biochemical HTS were initially run in duplicate at a single concentration (10 uM for CYP450 assays and 25 uM for all others). Assay-chemical combinations meeting a pre-defined threshold (e.g., 30% inhibition and other criteria defined below) were then run in singleton concentration-response format with maximum concentration of 20 uM for CYPs and 50 uM for all others. Each assay was run with positive and negative controls, and concurrent controls on every plate. The follow-up (secondary) screen tested active chemical-pairs in concentration series, as well as a few additional assays not tested in the primary screen, some selected negative inactives, and several cases re-run in the concentration series for confirmatory purposes.

Row | Structure (SMILES) | AC50 | outcome
1 | O=S(=O)(O)C(F)(F)C(F)(F)C(F)(F)C(F)(F)C(F)(F)C(F)(F)C(F)(F)C(F)(F)F | 43.9 µM (active) | –
2 | O=C(Nc1ccccc1)Nc1cnns1 | – | inactive
3 | CNC(=S)S | – | inactive
4 | Cc1cnc(C2=NC(C)(C(C)C)C(=O)N2)c(C(=O)O)c1 (stereo not drawn) | – | inactive
5 | C=CCC1=C(C)[C@@H](OC(=O)[C@@H]2[C@@H](C=C(C)C)C2(C)C)CC1=O | – | inactive
6 | S=C1NCCN1 | – | inactive
7 | O=C(O)C(F)(F)C(F)(F)C(F)(F)C(F)(F)C(F)(F)C(F)(F)C(F)(F)F | – | inactive
8 | CC[C@H](C)[C@H]1O[C@]2(C=C[C@@H]1C)C[C@@H]1C[C@@H](C/C=C(\C)[C@@H](O[C@H]3C[C@H](OC)[C@@H](O[C@H]4C[C@H](OC)[C@@H](NC)[C@H](C)O4)[C@H](C)O3)[C@@H](C)/C=C/C=C3\CO[C@@H]4[C@H](O)C(C)=C[C@@H](C(=O)O1)[C@]34O)O2 | 36 µM (active) | –
